Bioassay records as filed in PubChem.
Compounds with a hit are over-represented: about 0.7% of the library has one in this group of screens.
Epigenetic reg: Quantitative High-Throughput Screen for Regulators of Epigenetic Control; murine LDR cells, GFP reporter derepression, 30 h; Potency, µM (series often up to 53.9 µM), without a hit: at the top dose GFP activation, actives largely listed as activators; actives 0.2% (n = 280,000); AID 1865, 2009; further: % of control where 0% means no effect; nearly all actives have a fitted effect of over 60% in size
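In this reporter-derepression format, murine cells bearing a silenced integrated CMV-GFP locus incubate with test compound (30 h, 37 C), then are washed and imaged; fluorescent objects of 20–120 um count as induced cells.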
GLS inh: qHTS for Inhibitors of Glutaminase (GLS) | actives 0.21% (n = 410,000) | GLS enzymatic activity, qHTS titration | Glutaminase kidney isoform, mitochondrial (Homo sapiens), O94925 | Potency, µM (top dose mostly 45.5 µM), for inactives: top-dose activity change, negative = inhibition, usual class: inhibitors | AID 624170, 2012; further: on the % scale 0 is the no-effect control and ±100 the full control effect
Target sequence (O94925 whole entry, looked up, canonical isoform): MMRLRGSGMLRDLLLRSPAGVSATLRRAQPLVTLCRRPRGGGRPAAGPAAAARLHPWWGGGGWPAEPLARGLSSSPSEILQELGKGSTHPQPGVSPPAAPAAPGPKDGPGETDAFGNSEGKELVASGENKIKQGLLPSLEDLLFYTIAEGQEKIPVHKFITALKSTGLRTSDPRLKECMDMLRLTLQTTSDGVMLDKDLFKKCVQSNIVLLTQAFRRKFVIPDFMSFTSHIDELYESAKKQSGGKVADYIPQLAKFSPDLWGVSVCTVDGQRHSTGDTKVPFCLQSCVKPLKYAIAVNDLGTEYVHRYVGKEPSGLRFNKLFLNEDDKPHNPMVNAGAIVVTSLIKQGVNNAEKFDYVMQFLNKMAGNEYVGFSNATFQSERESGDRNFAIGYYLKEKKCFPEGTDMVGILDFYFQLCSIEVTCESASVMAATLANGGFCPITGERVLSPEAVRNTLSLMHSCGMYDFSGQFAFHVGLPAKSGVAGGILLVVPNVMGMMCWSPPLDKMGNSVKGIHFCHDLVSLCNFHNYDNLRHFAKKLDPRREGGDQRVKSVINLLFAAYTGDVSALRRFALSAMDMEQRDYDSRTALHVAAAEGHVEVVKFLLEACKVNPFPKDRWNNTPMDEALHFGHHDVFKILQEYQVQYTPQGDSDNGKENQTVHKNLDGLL
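Human kidney-isoform GLS in 45 mM KH2PO4 pH 8.2, 0.02% Tween-20, with compound, started with 1mM L-Glutamine (added stock). Glutamate oxidase/HRP/Amplex red coupled fluorescence read at start and after 30 min at RT.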
Vif-APOBEC3G blk: qHTS for Inhibitors of Vif-A3G Interactions: qHTS; DNA dC->dU-editing enzyme APOBEC-3G (Homo sapiens), Q9HC16; HeLa A3G-eYFP + Vif (tagged APOBEC3G with the HIV-1 protein that degrades it), YFP fluorescence, overnight; Potency, µM (top dose mostly 46.1 µM), inactives show at the top dose activity, negative = active, usual class: inhibitors; actives 0.076% (n = 410,000); AID 602310, 2012; further: on the % scale 0 is the no-effect control and ±100 the full control effect; nearly all actives have a fitted effect of over 60% in size
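HeLa cells stably expressing Vif and C-terminally eYFP-tagged A3G, seeded overnight at 37 deg C, then exposed to compound by pintool overnight at 37 deg C. Rise in yellow fluorescence (Ex 488/Em 500-530, Acumen) marks blocked Vif-driven A3G degradation.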
Vif-APOBEC3F blk: qHTS for Inhibitors of Vif-A3F Interactions: qHTS | actives 0.2% (n = 390,000) | Potency, µM (doses to about 46.1 µM), for the others: at the highest dose activity, negative = active | HeLa A3F-eYFP + Vif (tagged APOBEC3F with the HIV-1 protein that degrades it), YFP fluorescence increase; further: % of control where 0% means no effect; nearly all actives have a fitted effect of over 65% in size
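HeLa cells stably expressing Vif plus C-terminally eYFP-tagged A3F were seeded, incubated overnight at 37 deg C, dosed with compound, incubated overnight again at 37 deg C. Yellow fluorescence (Ex 488/Em 500-530) reported blocked Vif-mediated A3F-eYFP degradation.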
PINK1 expr mod: A Quantitative High throughput Screen to Identify Chemical Modulators of PINK1 Expression; actives 0.2% (n = 410,000); Potency, µM (titrated, usually from 76.6 µM), inactives show top-dose activation (PINK1 increase), actives largely listed as activators; PINK1 immunofluorescence, high-content cytometry, 24 h; active means well fitted activation curve with a large enough effect; inconclusive means small, poorly fitted or top-dose-only effect; cell line not stated here; further: % of control where 0% means no effect; nearly all actives have a fitted effect of over 65% in size
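A stable cell line was treated with compounds at 5 concentrations for 24 hours, with CCCP as control. PINK1 levels and mitochondrial localization were measured by immunofluorescence with mitochondrial, cell and nuclear markers after fixation, read by laser-scanning cytometry.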
An asterisk follows results filed as active; ! = a repeat was not active; [ ] = dose if it differs, or a comment. Unless noted, the call rests on the fitted dose curve; in most records, active means well fitted curve in the direction sought with a large enough effect; inconclusive means small, poorly fitted or top-dose-only effect, or another doubt; inactive means no such curve, though single readings can be large; an effect the other way counts as inactive or inconclusive. Potency means the concentration at half of the fitted maximal effect.

What do the screens show for `OC(c1cccnc1)c1ccc2c(c1)CN(Cc1ccc(-c3ccccc3Cl)o1)CCO2` (stereo not drawn)?
PINK1 expr mod: 3%

Results for COc1ccc(NC2=C(NC(C)=O)C(=O)c3ccccc3C2=O)cc1 ?
GLS inh: -7%; Vif-APOBEC3G blk: -4%; Vif-APOBEC3F blk: 7%; PINK1 expr mod: 1%

What do the screens show for `O=C1NC(=Nc2ccc(O)cc2)S/C1=C/c1ccco1`?
Epigenetic reg: 3%; GLS inh: 15%; Vif-APOBEC3G blk: 11µM*; Vif-APOBEC3F blk: -1%; PINK1 expr mod: -1%

How did Cc1cc(=O)[nH]c(N/N=C/c2ccc(O)c(O)c2)n1 do in these assays?
GLS inh: 13µM*; Vif-APOBEC3G blk: -2%; Vif-APOBEC3F blk: 0%; PINK1 expr mod: 2%

How did Nc1cc(S(=O)(=O)O)cc([N+](=O)[O-])c1O do in these assays?
Epigenetic reg: -1%; GLS inh: inconclusive; Vif-APOBEC3G blk: 4%; Vif-APOBEC3F blk: 12%; PINK1 expr mod: 2%

What do the screens show for `Cc1ccc(OCc2ccc(C(=O)O)o2)cc1C`?
GLS inh: 3%; Vif-APOBEC3G blk: -1%; Vif-APOBEC3F blk: -19%; PINK1 expr mod: -3%

Results for Cc1ccccc1Oc1nc2ccccn2c(=O)c1/C=C(\C#N)c1nc2ccccc2[nH]1 ?
Epigenetic reg: 11µM*; GLS inh: 5%; PINK1 expr mod: 1%

How did CCOC(=O)c1c(CC(C)C)csc1/N=C/C1C(=O)CCCC1=O do in these assays?
Epigenetic reg: inconclusive; GLS inh: -17%; Vif-APOBEC3G blk: inconclusive; Vif-APOBEC3F blk: 22µM*; PINK1 expr mod: inconclusive

What do the screens show for `COc1ccc(C(=O)Nc2cccc(OCc3cc(=O)n4c5c(sc4n3)CCCC5)c2)cc1OC`?
Epigenetic reg: -2%; GLS inh: 3%; Vif-APOBEC3G blk: -1%; Vif-APOBEC3F blk: 1%; PINK1 expr mod: 2%

Results for C/C(CC(=O)Nc1ccc2ccccc2c1)=N\NC(=O)c1ccc(O)c(O)c1 ?
GLS inh: 6.3µM*; Vif-APOBEC3G blk: -6%; Vif-APOBEC3F blk: -3%; PINK1 expr mod: 0%

Results for O=C(N/N=C/c1cccc(F)c1)c1cc(-c2ccco2)nc2ccccc12 ?
Epigenetic reg: 0%; GLS inh: 13µM*; Vif-APOBEC3G blk: inconclusive; Vif-APOBEC3F blk: -4%; PINK1 expr mod: 6%

How did O=C(Nc1sc2c(c1C(=O)NCc1ccco1)CCCC2)c1cc(=O)c2cc(Cl)ccc2o1 do in these assays?
Epigenetic reg: 11%; GLS inh: 13%; Vif-APOBEC3G blk: -11%; Vif-APOBEC3F blk: inconclusive; PINK1 expr mod: 40µM*

What do the screens show for `CCn1c(-c2cccc(OC)c2)nc2cc(NC(C)=O)cc(C(=O)N3CCCC(C(C)=O)C3)c21` (stereo not drawn)?
PINK1 expr mod: 0%

Results for COc1cc(OC)c2nc(-c3cc4c(c(OC)c3)OCCN(C(=O)C(C)c3n[nH]c(=O)c5ccccc35)C4)cc(C)c2c1 (stereo not drawn) ?
PINK1 expr mod: 1%

What do the screens show for `CCNc1ccc(Br)cc(C(=O)/C=C/c2ccc3c(c2)OCO3)c1=O`?
Epigenetic reg: 2%; GLS inh: -7%; Vif-APOBEC3G blk: -29%; Vif-APOBEC3F blk: 13µM*; PINK1 expr mod: 0%

How did O=S(=O)(Nc1cccc2cccnc12)c1cccc2ccccc12 do in these assays?
Vif-APOBEC3G blk: -5%; PINK1 expr mod: 0%

How did O=S(=O)(Nc1nc2ccccc2nc1-[n+]1ccccc1)c1ccc(Cl)cc1 do in these assays?
Epigenetic reg: -1%; GLS inh: 1%; Vif-APOBEC3G blk: 1%; Vif-APOBEC3F blk: -23%; PINK1 expr mod: 1%

Results for COc1ccc(N=Nc2ccc(O)c3ncccc23)cc1 ?
Epigenetic reg: -1%; GLS inh: -10%; Vif-APOBEC3G blk: -3%; Vif-APOBEC3F blk: -23%; PINK1 expr mod: 6%

Results for CCC(C)C1OC2(C=CC1C)CC1CC(C/C=C(\C)C(OC3CC(OC)C(OC4CC(OC)C(NC(C)=O)C(C)O4)C(C)O3)C(C)/C=C/C=C3\COC4C(O)C(C)=CC(C(=O)O1)C34O)O2 (stereo not drawn) (tested in a mixture with another compound) ?
GLS inh: -2%

Results for CS(=O)(=O)Nc1ccc(C2=NN(S(=O)(=O)c3ccccc3)C(c3cccs3)C2)cc1 (stereo not drawn) ?
Epigenetic reg: 6%; GLS inh: 2%; Vif-APOBEC3G blk: inconclusive; Vif-APOBEC3F blk: 22µM*; PINK1 expr mod: 11%

What do the screens show for `CCc1ccccc1OCC(=O)Nc1ccc(N2CCCC2)cc1C`?
GLS inh: -7%; Vif-APOBEC3G blk: inconclusive; Vif-APOBEC3F blk: inconclusive; PINK1 expr mod: 28µM*

Results for CCCCCc1cc(O)c2c(C)cc(=O)oc2c1 ?
Epigenetic reg: 1%; GLS inh: 3%; Vif-APOBEC3G blk: 0%; Vif-APOBEC3F blk: 5%; PINK1 expr mod: 11µM*

Results for Cc1ccc(-c2cc(C(=O)N3N=C(C(F)F)CC3(O)C(F)F)c3ccccc3n2)cc1C (stereo not drawn) ?
Epigenetic reg: 12%; GLS inh: -4%; Vif-APOBEC3G blk: inconclusive; Vif-APOBEC3F blk: -15%; PINK1 expr mod: 10µM*

Results for COc1ccc(N2C(=O)NC3CC2(C)Oc2ccc(Cl)cc23)cc1OC (stereo not drawn) ?
Epigenetic reg: 1%; GLS inh: 0%; Vif-APOBEC3G blk: inconclusive; Vif-APOBEC3F blk: -4%; PINK1 expr mod: 12%

Results for NN=C1c2ccccc2C(=O)C1C(=O)C(c1ccccc1)c1ccccc1 (stereo not drawn) ?
GLS inh: inconclusive; Vif-APOBEC3G blk: 11µM*; Vif-APOBEC3F blk: inactive; PINK1 expr mod: 0%

Results for Cc1ccc(C)c(NC(=O)c2ccccc2NS(=O)(=O)c2cc([N+](=O)[O-])ccc2C)c1 ?
Epigenetic reg: 2%; GLS inh: 10%; Vif-APOBEC3G blk: 7%; Vif-APOBEC3F blk: -1%; PINK1 expr mod: 8.9µM*

How did CCN(Cc1ccccc1)c1ccc(/C=C(\C#N)c2ccccn2)cc1 do in these assays?
Epigenetic reg: inconclusive; GLS inh: -3%; Vif-APOBEC3G blk: -12%; Vif-APOBEC3F blk: 22µM*; PINK1 expr mod: 7%

Results for O=c1oc2c(O)c(O)cc3c(=O)oc4c(O)c(O)cc1c4c23 ?
Epigenetic reg: 5%; GLS inh: 2.8µM*!; Vif-APOBEC3G blk: 1%; Vif-APOBEC3F blk: -3%; PINK1 expr mod: 0%

What do the screens show for `COc1ccc2c(c1)OC(C)CN(CC(=O)NCc1cn[nH]c1-c1ccc(F)cc1)C2` (stereo not drawn)?
PINK1 expr mod: 0%

Results for COc1cc(/C=N/NC(=O)c2cc(O)cc(O)c2)ccc1OC(=O)c1ccccc1 ?
GLS inh: 13µM*; Vif-APOBEC3G blk: -17%; Vif-APOBEC3F blk: -7%; PINK1 expr mod: 1%

Results for CCSc1nnc(-c2ccncc2)o1 ?
Epigenetic reg: 1%; GLS inh: 5%; Vif-APOBEC3G blk: -1%; Vif-APOBEC3F blk: 0%; PINK1 expr mod: 4%[38.3 µM]

What do the screens show for `COC(=O)Cn1c2ccc(C)cc2c2nc3ccccc3nc21`?
GLS inh: -1%; Vif-APOBEC3G blk: 1%; Vif-APOBEC3F blk: 0%; PINK1 expr mod: 1%
